About 79,000 compounds went through this panel and 15% of them were active in at least one assay; those are over-represented in the sample as a whole. Unmarked numbers belong to inactive results. The source made the active and inactive calls. Cut-off read from the data, not from the text of the source: active = growth inhibition above about 70%; inactive = the rest.
Experiments:
[1] = NCI Yeast Anticancer Drug Screen. Data for the rad50 strain (AID 155);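 note: 0% = growth of vehicle-only cultures of the same strain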; conditions: S. cerevisiae rad50 strain growth inhibition, hits give high values
Summary of the method: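 Yeast carrying a defined DNA repair defect were exposed to test compounds, and growth was compared with vehicle-treated controls to give percent inhibition.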

[2] = NCI Yeast Anticancer Drug Screen. Data for the mec2-1 strain (AID 157); conditions: S. cerevisiae mec2-1 strain, hits give high values
Summary of the method: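 Growth inhibition is read against vehicle-treated controls after compound exposure of the mec2-1 yeast strain, which is defective in DNA damage repair or cell cycle control.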

[3] = NCI Yeast Anticancer Drug Screen. Data for the sgs1 mgt1 strain (AID 161);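 note: 0% = growth of cultures given vehicle only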; conditions: S. cerevisiae sgs1 mgt1 strain, hits give high values
Summary of the method: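 Growth of a repair-deficient yeast mutant was monitored after compound treatment and expressed as inhibition relative to vehicle-treated cultures.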

[4] = NCI Yeast Anticancer Drug Screen. Data for the cln2 rad14 strain (AID 165);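 note: 0% = growth equal to vehicle treated cultures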; conditions: S. cerevisiae cln2 rad14 strain, hits give high values
Summary of the method: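 Growth inhibition, relative to vehicle-treated controls, is the read-out. The test organism is a yeast strain with defined genetic alterations, cln2 rad14.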

[5] = NCI Yeast Anticancer Drug Screen. Data for the bub3 strain (AID 167); conditions: S. cerevisiae bub3 mutant strain, hits give high values
Summary of the method: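 Compounds were applied to a genetically altered yeast strain carrying a cell-cycle control defect. Growth inhibition was scored against vehicle-treated controls.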

[6] = NCI Yeast Anticancer Drug Screen. Data for the mlh1 rad18 strain (AID 175); conditions: S. cerevisiae mlh1 rad18 strain growth inhibition, hits give high values
Summary of the method: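 Cells of a genetically altered yeast strain, deficient in DNA damage repair, were treated with compound. Their growth was then compared with that of vehicle-treated cultures to give inhibition.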

[7] = at 5.0 µM (retest, dose inferred, filed as 0.5)
[8] = at 50.0 µM (retest, dose inferred, filed as 5.0)

Row | Structure (SMILES) | growth inhibition [1, 7] | growth inhibition [1, 8] | growth inhibition ([1]; at 50.0 µM) | growth inhibition [2, 7] | growth inhibition [2, 8] | growth inhibition ([2]; at 50.0 µM) | growth inhibition [3, 7] | growth inhibition [3, 8] | growth inhibition ([3]; at 50.0 µM) | growth inhibition [4, 7] | growth inhibition [4, 8] | growth inhibition ([4]; at 50.0 µM) | growth inhibition [5, 7] | growth inhibition [5, 8] | growth inhibition ([5]; at 50.0 µM) | growth inhibition [6, 7] | growth inhibition [6, 8] | growth inhibition ([6]; at 50.0 µM)
1 | COc1ccc(CN2CCCN(Cc3ccc(OC)cc3OC)C2c2cc(Cl)cc(Cl)c2O)c(OC)c1 | 10% | 52% | 73.8% (active) | 16% | 93% (active) | 33.3% | -10% | 75% (active) | 76.2% (active) | -2% | 35% | 30.9% | 3% | 79% (active) | 3.9% | 27% | 94% (active) | 61.4%
2 | COc1ccccc1NC(=S)N/N=C(/C)c1ccccn1 | 22% | 78% (active) | -30.1% | 22% | 66% | -8.7% | 34% | 61% | 18.4% | 32% | 56% | -3.95% | 54% | 77% (active) | 13.5% | 13% | 64% | -2.3%
3 | COc1ccc(C2C3=C(CC(C)(C)CC3=O)Oc3cc4c(cc32)OCO4)c(OC)c1 (configuration not stated) | 9% | 48% | 52.4% | 16% | 27% | 65.5% | 11% | -17% | 64.2% | 5% | 20% | 20.2% | 2% | 52% | 45.8% | 5% | 14% | 73% (active)
4 | CCCCCCCCCCC[N+]1(Cc2ccccc2)CC2CCN(Cc3ccccc3)CC2C1 (configuration not stated) | 97% (active) | 100% (active) | 99.5% (active) | 73% (active) | 100% (active) | 99.3% (active) | 54% | 99% (active) | 99.6% (active) | 95% (active) | 99% (active) | 99.4% (active) | 99% (active) | 99% (active) | 99.5% (active) | 97% (active) | 99% (active) | 99.5% (active)
5 | O=C1CCSC(=S)N1c1ccc(Br)c(Cl)c1 | 13% | 94% (active) | 39.8% | 9% | 94% (active) | 39.4% | 52% | 99% (active) | 72.3% (active) | -4% | 79% (active) | 12.7% | -4% | 98% (active) | 13.8% | 29% | 99% (active) | 69.5%
6 | Oc1ccc2ccccc2c1I | 41% | 75% (active) | 91.2% (active) | 42% | 75% (active) | 92.7% (active) | 97% (active) | 99% (active) | 93% (active) | 79% (active) | 99% (active) | 92.6% (active) | 96% (active) | 98% (active) | 91.7% (active) | 32% | 55% | 90.8% (active)
7 | c1ccc2c3ccn4ccc5c6ccccc6[nH]c5c4c-3nc2c1 | 38% | 96% (active) | 65.3% | 28% | 88% (active) | 47.1% | 27% | 93% (active) | 47.2% | 24% | 39% | 34.1% | 29% | 96% (active) | 43.8% | 33% | 98% (active) | 85.4% (active)
8 | NC(=O)C(=O)N/N=C/c1ccc([N+](=O)[O-])o1 | 14% | 49% | 32.4% | 6% | 31% | 25.4% | 2% | 42% | 71.7% (active) | -1% | 18% | 2.8% | 37% | 35% | 14.3% | 16% | 65% | 56.1%
9 | CN1N=C2c3ccccc3CC[C@H]2C1c1cccc(O)c1 (some centres not stated) | -36% | 65% | 52.7% | 5% | 34% | 23.4% | -16% | 88% (active) | 69.2% | 24% | 83% (active) | 43.8% | 21% | 78% (active) | 67.2% | -16% | 82% (active) | 35.9%
10 | CCCCCCCCC1(C(=O)OCCN(CC)CC)CCCCC1 | 8% | 99% (active) | 99.8% (active) | 0% | 100% (active) | 99.8% (active) | 36% | 99% (active) | 99.5% (active) | 13% | 100% (active) | 99.8% (active) | 22% | 99% (active) | 99.2% (active) | 12% | 98% (active) | 99.7% (active)
11 | Cc1cccc(N2C(=O)c3ccccc3C2(c2ccccc2)N2CCCCC2)c1 (configuration not stated) | -1% | -5% | 65% | 0% | -1% | 28% | 4% | 2% | 73.7% (active) | 2% | -2% | 75.3% (active) | -2% | -6% | 50.3% | -2% | -9% | 58.5%
12 | CCCCCCCCCCCCCCCC[N+](C)(C)C(C)c1ccccc1 (configuration not stated) | 98% (active) | 98% (active) | 90.5% (active) | 98% (active) | 99% (active) | 90.7% (active) | 99% (active) | 99% (active) | 90.5% (active) | 99% (active) | 99% (active) | 86% (active) | 98% (active) | 98% (active) | 92.6% (active) | 98% (active) | 97% (active) | 91.8% (active)
13 | CC(C)/C(Cl)=N/OC(NC(=O)Nc1ccc(Cl)c(Cl)c1)(C(F)(F)F)C(F)(F)F | 7% | 99% (active) | 99.2% (active) | 9% | 100% (active) | 99.6% (active) | 5% | 100% (active) | 99.5% (active) | 26% | 99% (active) | 99.2% (active) | 40% | 100% (active) | 99.5% (active) | 23% | 99% (active) | 99.5% (active)
14 | CCOC(=O)C(C#N)c1cc(O)c(C(C#N)C(=O)OCC)cc1O (configuration not stated) | -2% | -2% | -5.45% | -3% | -4% | 6.85% | -4% | -6% | -1.65% | 0% | -10% | 55.5% | -1% | -5% | 13.4% | -2% | -5% | -6.9%
15 | c1cc2c(c3c1CN(C1CCCCC1)CO3)OCN(C1CCCCC1)C2 | 2% | 19% | -11% | 4% | 10% | -29.6% | 6% | 16% | 32.1% | -12% | 16% | -27.2% | 5% | 28% | 65% | 6% | 10% | 12.4%
16 | c1ccc(C(c2ccccc2)c2ccc3ccccc3n2)cc1 | -3% | 91% (active) | 18.1% | -2% | 71% (active) | 40.8% | -4% | 92% (active) | 67.8% | 2% | 45% | -15.3% | 23% | 58% | 61.4% | -3% | 80% (active) | 37.5%
17 | OC(Cc1ccccc1)(Cc1ccccc1)c1ccccc1 | 20% | 98% (active) | 88.5% (active) | 13% | 99% (active) | 78.2% (active) | -3% | 99% (active) | 78% (active) | 3% | 98% (active) | 93.9% (active) | -14% | 97% (active) | 88.3% (active) | -6% | 99% (active) | 96% (active)
18 | O=C(N/N=C/c1ccccc1[O-])c1ccccc1O.O=C(N/N=C/c1ccccc1[O-])c1ccccc1O.[Mn+2] | 48% | 99% (active) | 99.2% (active) | 39% | 98% (active) | 99.8% (active) | 63% | 100% (active) | 97.7% (active) | 28% | 99% (active) | 99% (active) | 48% | 99% (active) | 99.6% (active) | 40% | 99% (active) | 97.8% (active)
19 | COc1ccc(CC2c3cc4c(cc3CCN2C)OCO4)c(C=O)c1OC (configuration not stated) | -2% | -4% | 82% (active) | -1% | -1% | 86.7% (active) | -1% | -3% | 83.3% (active) | -4% | -11% | 84.7% (active) | -2% | 1% | 57.3% | -2% | -4% | -38.8%

Reference: PubChem BioAssay (NCI)
